Reference: PubChem BioAssay (NCI)
This is part of a sample that, as a whole, favours compounds with a hit. Of some 83,000 tested, about 20% had one in any assay.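 A percent growth of 40 corresponds to 60% growth inhibition; 0 means no net growth; -100 means all cells died. Active threshold: below 10.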 Values without a mark were called inactive. Active and inactive are the calls of the source.

Tested on: HOP-92 NSCLC
Experiment: NCI-60 one-dose screen, 48 h (100 = growth as untreated, 0 = no growth, -100 = all killed)
Details: 10 µM unless noted
Method: Growth inhibition of the HOP-92 human Non-Small Cell Lung tumor cell line is measured as a screen for anti-cancer activity. Cells are grown in 96 well plates and exposed to the test compound for 48 hours. Compounds are tested at a single concentration, which is 10^-5 M for most compounds. The reported endpoint is percent growth (GI% or GIPRCNT), where numbers from 0 - 100% represent growth inhibition, and numbers from -100% - 0 represent cell death. For example, a value of 40 represents 60% growth inhibition. A value of 0 means no net growth occurred over the course of the experiment. A value of -40 indicates 40% of cells at the beginning of the experiment died by the end of the experiment. A value of -100 means all cells are dead at the end of the experiment.
NCI-60 Human Tumor Cell Lines Screen was performed using the standard one-dose NCI protocol, which is described in more detail at https://dtp.cancer.gov/discovery_development/nci-60/default.htm.
Compounds with GIPRCNT values below 10 were considered active. Activity score was based on GIPRCNT using the following formula: […]
Score is 0 for GIPRCNT values of 100 or above, 50 for GIPRCNT values of 0, and 100 for GIPRCNT values of -100.

| SMILES | growth |
| --- | --- |
| CC1CCC(n2cnc3c(Cl)ncnc32)O1 (stereo not given) | 75.5% |
| Fc1ccc(NCc2cn(-c3ccccc3)nc2-c2ccc(OCc3ccccc3)cc2)cc1Cl | 91.2% |
| NC1=Nc2cc(OCCCN3Cc4ccccc4C3)c(OCC3CC3)cc2C12CCCC2 | 40.7% |
| COCC(=O)NC/C=C/c1ccc2ncnc(Nc3ccc(Oc4ccc(C)nc4)c(C)c3)c2c1 | 23.8% |
| CC(C)[C@@H]1CC[C@@H]2[C@@H]1[C@H](OC(=O)/C=C/c1ccccc1)[C@]1(C(C)C)C[C@@H](OC(=O)CO)[C@@]2(C)O1 | 68.6% |
| COc1ccc(-c2ccc3ncc4c(c3c2)n(-c2ccc(N3CCNCC3)c(C(F)(F)F)c2)c(=O)n4C)cn1 | -83.2% (active) |
| CCN(CC)Cc1cc(Nc2cc(C(F)(F)F)c(C#N)c3nc4ccccc4n23)ccc1O | -30.2% (active) |
| C=CCCCC(=O)CCC(=O)OCC1O[C@@H](O[C@@H]2C(O)[C@@H](OC(C)=O)C(C)O[C@H]2O[C@H](CC=C)CCCCC)C(O)[C@@H](OC(=O)/C(C)=C/C)[C@@H]1OC(=O)/C=C/c1ccccc1 (stereo not given in full) | 0.347% (active) |
| CC/C(=C(/c1ccc(Cl)cc1)c1ccc(OCCN2CCCCC2)cc1)c1ccc(Cl)cc1 | 85.2% |
| CC(C)(C)C(=O)OCOP(=O)(OCOC(=O)C(C)(C)C)C1CCCN(OC(=O)c2ccccc2)C1=O (stereo not given) | 29.3% |
| O=C(Cc1ccccc1)Nc1nnc(NC2CCN(c3nnc(NC(=O)Cc4ccccc4)s3)CC2)s1 | 94.5% |
| Cc1cc(C2(c3ccc(O)c(C)c3)OS(=O)(=O)c3ccccc32)ccc1O | 78.6% |
| CCCS(=O)(=O)Nc1ccc(F)c(C(=O)c2c[nH]c3ncc(-c4ccc(Cl)cc4)cc23)c1F | 28% |
| O=S1(=O)OC(c2cc(Cl)c(O)c(Br)c2)(c2cc(Cl)c(O)c(Br)c2)c2ccccc21 | 68.5% |
| CCN(CCCOc1ccc2c(Nc3cc(CC(=O)Nc4cccc(F)c4)[nH]n3)ncnc2c1)CCOP(=O)(O)O | 87.6% |
| CCCC(=O)OCC1OC(n2cnc3c(=S)nc[nH]c32)C(OC(=O)CCC)C1OC(=O)CCC (stereo not given) | 17.9% |
| Brc1ccc([I+]c2ccc(Br)cc2)cc1 | -6.41% (active) |
| Cc1cc(C(=O)NOCCO)c(Nc2ccc(I)cc2F)n(C)c1=O | -21.5% (active) |
| CN1CCN(c2ccc(C(=O)Nc3n[nH]c4ccc(Cc5cc(F)cc(F)c5)cc34)c(NC3CCOCC3)c2)CC1 | -68.6% (active) |
| O=C(CNc1nc(-c2ccc(Cl)cc2)cs1)Nc1ccc(-c2nc3ccccc3s2)cc1 | 92.9% |

| SMILES | growth |
| --- | --- |
| COc1cc(-c2cc(-c3ccc(Nc4ccnc5cc(Cl)ccc45)cc3)nc(N3CCOCC3)n2)cc(OC)c1OC | 85.8% |
| O=C1NC(=O)/C(=C/c2ccc3nccc(-c4ccncc4)c3c2)S1 | -41.1% (active) |
| C[N+](C)(CCOC(c1ccccc1)c1ccccc1)CC(=O)OCc1ccccc1 | 106% |
| O=C1C=CC2(NN=C(c3ccccc3)N2c2ccc(Cl)cc2)c2cccc(O)c21 (stereo not given) | 125% |
| COC(=O)CNC(=O)[C@@H](OC)[C@@H]1Cc2cc3cc(OC4CC(OC5CC(O)C(O)C(C)O5)C(O)C(C)O4)c(C)c(O)c3c(O)c2C(=O)[C@H]1OC1CC(OC2CC(OC3CC(C)(O)C(O)C(C)O3)C(O)C(C)O2)C(O)C(C)O1 (stereo not given in full) | 9.61% (active) |
| Clc1ccc(C(Cn2ccnc2)OCc2ccsc2Cl)c(Cl)c1 (stereo not given) | 28.7% |
| COc1cc2c(cc1OCCCCN1CCN(CC(=O)Nc3ccc(Cl)cc3C(=O)c3ccccc3Cl)CC1)N=CC1CCCN1C2=O (stereo not given) | -85.6% (active) |
| Cc1oc2c(C(=O)N/N=C\c3ccc(O)cc3O)c[nH]c2c1C | 13.4% |
| CC(C)CC(=O)Nc1n[nH]c2c1CN(C(=O)C1CCN(C)CC1)C2(C)C | -3.08% (active) |
| Clc1ccc(/C=C/c2cc(N3CCOCC3)c3cc(Cl)c(Cl)cc3n2)cc1 | 96.6% |
| C=CCC(=O)N[C@H](/C=C/C(=O)O)Cc1ccc(-c2cc(Cl)cc(Cl)c2)cc1 | 96.4% |
| CCOC(=O)Sc1ncnc2nc[nH]c12 | 12.2% |
| COc1ccc(-c2cc3c(oc2=O)-c2ccccc2OC3OC(C)=O)cc1 (stereo not given) | 83.5% |
| COc1cc(Nc2ncc(F)c(Nc3ccc4c(n3)N(COP(=O)(O)O)C(=O)C(C)(C)O4)n2)cc(OC)c1OC | -39.5% (active) |
| O=c1sn(-c2cccc3ccccc23)c(=O)n1Cc1ccccc1 | 89.3% |
| O=C(Cn1cncn1)Nc1ccc(-c2nc3ccccc3s2)cc1 | 93.5% |
| Nc1c2c(c(O)c3c1=C(CO)C=N3)=NCCS2=O (stereo not given) | -54.3% (active) |
| CO[C@H]1C[C@@H]2CC[C@@H](C)[C@@](O)(O2)C(=O)C(=O)N2CCCC[C@H]2C(=O)O[C@H]([C@H](C)C[C@@H]2CC[C@@H](OP(C)(C)=O)[C@H](OC)C2)CC(=O)[C@H](C)/C=C(\C)[C@@H](O)[C@@H](OC)C(=O)[C@H](C)C[C@H](C)\C=C/C=C/C=C/1C | 36.2% |
| C/C(=C(/c1ccc(Cl)cc1)c1ccc(OCCN2CCCCC2)cc1)c1ccccc1 | 83.6% |
| CC(C)[C@@H](C)/C=C/[C@@H](C)[C@H]1CCC2=C3C=CC4=CC(=O)CC[C@]4(C)[C@H]3CC[C@@]21C | 86.6% |
